Like-named read-outs stand apart in the source and are kept apart here.
Legend:
[1] = system: SYK; settings: read-out: apparent Kd, n = 1
[2] = system: TNK2; settings: read-out: apparent Kd, n = 1
[3] = compound concentrations:100 nM and 1000 nM (sheet 'Lestaurtinib' of Supplementary Table 1),run:Lestaurtinib_02748_R1,Plate:MR024
[4] = compound concentrations:100 nM and 1000 nM (sheet 'Lestaurtinib' of Supplementary Table 1),run:Lestaurtinib_02752_R1,Plate:MR025
[5] = compound concentrations:100 nM and 1000 nM (sheet 'Lestaurtinib' of Supplementary Table 1),run:Lestaurtinib_02752_R2,Plate:MR025
[6] = compound concentrations:100 nM and 1000 nM (sheet 'Lestaurtinib' of Supplementary Table 1),run:Lestaurtinib_02765_R2,Plate:MR026
[7] = compound concentrations:100 nM and 1000 nM (sheet 'Lestaurtinib' of Supplementary Table 1),run:Lestaurtinib_02765_R3,Plate:MR026
[8] = compound concentrations:100 nM and 1000 nM (sheet 'Lestaurtinib' of Supplementary Table 1),run:Lestaurtinib_02766_R1,Plate:MR027
[9] = compound concentrations:100 nM and 1000 nM (sheet 'Lestaurtinib' of Supplementary Table 1),run:Lestaurtinib_02766_R3,Plate:MR027
[10] = compound concentrations:100 nM and 1000 nM (sheet 'Lestaurtinib' of Supplementary Table 1),run:Lestaurtinib_02768_R1,Plate:MR028
[11] = compound concentrations:100 nM and 1000 nM (sheet 'Lestaurtinib' of Supplementary Table 1),run:Lestaurtinib_02768_R2,Plate:MR028
[12] = compound concentrations:100 nM and 1000 nM (sheet 'Lestaurtinib' of Supplementary Table 1),run:Lestaurtinib_02795_R1,Plate:MR022
[13] = compound concentrations:100 nM and 1000 nM (sheet 'Lestaurtinib' of Supplementary Table 1),run:Lestaurtinib_02795_R3,Plate:MR022
[14] = compound concentrations:100 nM and 1000 nM (sheet 'Lestaurtinib' of Supplementary Table 1),run:Lestaurtinib_02802_R1,Plate:MR029
[15] = compound concentrations:100 nM and 1000 nM (sheet 'Lestaurtinib' of Supplementary Table 1),run:Lestaurtinib_02802_R3,Plate:MR029
[16] = compound concentrations:100 nM and 1000 nM (sheet 'Lestaurtinib' of Supplementary Table 1),run:Lestaurtinib_02896_R1,Plate:MR030
[17] = compound concentrations:100 nM and 1000 nM (sheet 'Lestaurtinib' of Supplementary Table 1),run:Lestaurtinib_02896_R3,Plate:MR030
[18] = compound concentrations:100 nM and 1000 nM (sheet 'Lestaurtinib' of Supplementary Table 1),run:Lestaurtinib_03172_R3,Plate:MR031
[19] = compound concentrations:100 nM and 1000 nM (sheet 'Lestaurtinib' of Supplementary Table 1),run:Lestaurtinib_03252_R1,Plate:MR032
[20] = compound concentrations:100 nM and 1000 nM (sheet 'Lestaurtinib' of Supplementary Table 1),run:Lestaurtinib_03260_R3,Plate:MR033

Substance Lestaurtinib has a potency estimated from few doses [1, 3] of 393 nM, a potency estimated from few doses ([1]; compound concentrations:100 nM and 1000 nM (sheet 'Lestaurtinib' of Supplementary Table 1),run:Lestaurtinib_02748_R2,Plate:MR024) of 196 nM and a potency estimated from few doses [1, 4] of 510 nM. For the same substance, the potency estimated from few doses [1, 5] was 136 nM, the potency estimated from few doses [1, 6] was 169 nM and the potency estimated from few doses [1, 7] was 182 nM. It also gave a potency estimated from few doses [1, 8] of 211 nM, a potency estimated from few doses [1, 9] of 441 nM and a potency estimated from few doses [1, 10] of 484 nM. The potency estimated from few doses [1, 11] was 424 nM, the potency estimated from few doses [1, 12] was 460 nM and the potency estimated from few doses ([1]; compound concentrations:100 nM and 1000 nM (sheet 'Lestaurtinib' of Supplementary Table 1),run:Lestaurtinib_02795_R2,Plate:MR022) was 141 nM. It also gave a potency estimated from few doses [1, 13] of 259 nM, a potency estimated from few doses [1, 14] of 239 nM and a potency estimated from few doses [1, 15] of 451 nM. The potency estimated from few doses [1, 16] was 253 nM, the potency estimated from few doses [1, 17] was 217 nM and the potency estimated from few doses ([1]; compound concentrations:100 nM and 1000 nM (sheet 'Lestaurtinib' of Supplementary Table 1),run:Lestaurtinib_03172_R2,Plate:MR031) was 595 nM. For the same substance, the potency estimated from few doses [1, 18] was 400 nM, the potency estimated from few doses [1, 19] was 149 nM and the potency estimated from few doses ([1]; compound concentrations:100 nM and 1000 nM (sheet 'Lestaurtinib' of Supplementary Table 1),run:Lestaurtinib_03252_R2,Plate:MR032) was 222 nM. For the same substance, the potency estimated from few doses ([1]; compound concentrations:100 nM and 1000 nM (sheet 'Lestaurtinib' of Supplementary Table 1),run:Lestaurtinib_03260_R2,Plate:MR033) was 224 nM, the potency estimated from few doses [1, 20] was 130 nM and the potency estimated from few doses ([2]; compound concentrations:100 nM and 1000 nM (sheet 'Lestaurtinib' of Supplementary Table 1),run:Lestaurtinib_02339_R3,Plate:MR001) was 44 nM. For the same substance, the potency estimated from few doses ([2]; compound concentrations:100 nM and 1000 nM (sheet 'Lestaurtinib' of Supplementary Table 1),run:Lestaurtinib_02364_R1,Plate:MR002) was 69.8 nM, the potency estimated from few doses ([2]; compound concentrations:100 nM and 1000 nM (sheet 'Lestaurtinib' of Supplementary Table 1),run:Lestaurtinib_02364_R2,Plate:MR002) was 56.4 nM and the potency estimated from few doses ([2]; compound concentrations:100 nM and 1000 nM (sheet 'Lestaurtinib' of Supplementary Table 1),run:Lestaurtinib_02364_R3,Plate:MR002) was 61.3 nM. The potency estimated from few doses ([2]; compound concentrations:100 nM and 1000 nM (sheet 'Lestaurtinib' of Supplementary Table 1),run:Lestaurtinib_02367_R1,Plate:MR003) was 66.6 nM, the potency estimated from few doses ([2]; compound concentrations:100 nM and 1000 nM (sheet 'Lestaurtinib' of Supplementary Table 1),run:Lestaurtinib_02367_R2,Plate:MR003) was 52.8 nM and the potency estimated from few doses ([2]; compound concentrations:100 nM and 1000 nM (sheet 'Lestaurtinib' of Supplementary Table 1),run:Lestaurtinib_02381_R1,Plate:MR004) was 50 nM. The potency estimated from few doses ([2]; compound concentrations:100 nM and 1000 nM (sheet 'Lestaurtinib' of Supplementary Table 1),run:Lestaurtinib_02381_R2,Plate:MR004) was 65.5 nM, the potency estimated from few doses ([2]; compound concentrations:100 nM and 1000 nM (sheet 'Lestaurtinib' of Supplementary Table 1),run:Lestaurtinib_02407_R3,Plate:MR005) was 54.4 nM and the potency estimated from few doses ([2]; compound concentrations:100 nM and 1000 nM (sheet 'Lestaurtinib' of Supplementary Table 1),run:Lestaurtinib_02422_R1,Plate:MR006) was 44.1 nM. The potency estimated from few doses ([2]; compound concentrations:100 nM and 1000 nM (sheet 'Lestaurtinib' of Supplementary Table 1),run:Lestaurtinib_02422_R3,Plate:MR006) was 48 nM, the potency estimated from few doses ([2]; compound concentrations:100 nM and 1000 nM (sheet 'Lestaurtinib' of Supplementary Table 1),run:Lestaurtinib_02437_R3,Plate:MR007) was 14.1 nM and the potency estimated from few doses ([2]; compound concentrations:100 nM and 1000 nM (sheet 'Lestaurtinib' of Supplementary Table 1),run:Lestaurtinib_02438_R2,Plate:MR008) was 43.2 nM. It also gave a potency estimated from few doses ([2]; compound concentrations:100 nM and 1000 nM (sheet 'Lestaurtinib' of Supplementary Table 1),run:Lestaurtinib_02443_R2,Plate:MR009) of 44.4 nM, a potency estimated from few doses ([2]; compound concentrations:100 nM and 1000 nM (sheet 'Lestaurtinib' of Supplementary Table 1),run:Lestaurtinib_02443_R3,Plate:MR009) of 62 nM and a potency estimated from few doses ([2]; compound concentrations:100 nM and 1000 nM (sheet 'Lestaurtinib' of Supplementary Table 1),run:Lestaurtinib_02473_R1,Plate:MR010) of 52.5 nM. For the same substance, the potency estimated from few doses ([2]; compound concentrations:100 nM and 1000 nM (sheet 'Lestaurtinib' of Supplementary Table 1),run:Lestaurtinib_02473_R3,Plate:MR010) was 23.2 nM, the potency estimated from few doses ([2]; compound concentrations:100 nM and 1000 nM (sheet 'Lestaurtinib' of Supplementary Table 1),run:Lestaurtinib_02482_R1,Plate:MR011) was 54.7 nM and the potency estimated from few doses ([2]; compound concentrations:100 nM and 1000 nM (sheet 'Lestaurtinib' of Supplementary Table 1),run:Lestaurtinib_02482_R2,Plate:MR011) was 59.1 nM. It also gave a potency estimated from few doses ([2]; compound concentrations:100 nM and 1000 nM (sheet 'Lestaurtinib' of Supplementary Table 1),run:Lestaurtinib_02482_R3,Plate:MR011) of 60.1 nM, a potency estimated from few doses ([2]; compound concentrations:100 nM and 1000 nM (sheet 'Lestaurtinib' of Supplementary Table 1),run:Lestaurtinib_02487_R1,Plate:MR012) of 51.2 nM and a potency estimated from few doses ([2]; compound concentrations:100 nM and 1000 nM (sheet 'Lestaurtinib' of Supplementary Table 1),run:Lestaurtinib_02487_R3,Plate:MR012) of 44.6 nM. For the same substance, the potency estimated from few doses ([2]; compound concentrations:100 nM and 1000 nM (sheet 'Lestaurtinib' of Supplementary Table 1),run:Lestaurtinib_02496_R2,Plate:MR013) was 48.4 nM, the potency estimated from few doses ([2]; compound concentrations:100 nM and 1000 nM (sheet 'Lestaurtinib' of Supplementary Table 1),run:Lestaurtinib_02496_R3,Plate:MR013) was 38.5 nM and the potency estimated from few doses ([2]; compound concentrations:100 nM and 1000 nM (sheet 'Lestaurtinib' of Supplementary Table 1),run:Lestaurtinib_02566_R1,Plate:MR014) was 51.6 nM. For the same substance, the potency estimated from few doses ([2]; compound concentrations:100 nM and 1000 nM (sheet 'Lestaurtinib' of Supplementary Table 1),run:Lestaurtinib_02566_R2,Plate:MR014) was 58.8 nM, the potency estimated from few doses ([2]; compound concentrations:100 nM and 1000 nM (sheet 'Lestaurtinib' of Supplementary Table 1),run:Lestaurtinib_02572_R1,Plate:MR015) was 37.5 nM and the potency estimated from few doses ([2]; compound concentrations:100 nM and 1000 nM (sheet 'Lestaurtinib' of Supplementary Table 1),run:Lestaurtinib_02572_R2,Plate:MR015) was 46.2 nM. The potency estimated from few doses ([2]; compound concentrations:100 nM and 1000 nM (sheet 'Lestaurtinib' of Supplementary Table 1),run:Lestaurtinib_02572_R3,Plate:MR015) was 49.3 nM, the potency estimated from few doses ([2]; compound concentrations:100 nM and 1000 nM (sheet 'Lestaurtinib' of Supplementary Table 1),run:Lestaurtinib_02577_R1,Plate:MR016) was 55.6 nM and the potency estimated from few doses ([2]; compound concentrations:100 nM and 1000 nM (sheet 'Lestaurtinib' of Supplementary Table 1),run:Lestaurtinib_02577_R2,Plate:MR016) was 56.4 nM. The potency estimated from few doses ([2]; compound concentrations:100 nM and 1000 nM (sheet 'Lestaurtinib' of Supplementary Table 1),run:Lestaurtinib_02577_R3,Plate:MR016) was 62.6 nM, the potency estimated from few doses ([2]; compound concentrations:100 nM and 1000 nM (sheet 'Lestaurtinib' of Supplementary Table 1),run:Lestaurtinib_02584_R1,Plate:MR017) was 56.4 nM and the potency estimated from few doses ([2]; compound concentrations:100 nM and 1000 nM (sheet 'Lestaurtinib' of Supplementary Table 1),run:Lestaurtinib_02584_R2,Plate:MR017) was 64.8 nM. It also gave a potency estimated from few doses ([2]; compound concentrations:100 nM and 1000 nM (sheet 'Lestaurtinib' of Supplementary Table 1),run:Lestaurtinib_02601_R1,Plate:MR018) of 77.3 nM, a potency estimated from few doses ([2]; compound concentrations:100 nM and 1000 nM (sheet 'Lestaurtinib' of Supplementary Table 1),run:Lestaurtinib_02606_R1,Plate:MR019) of 55.6 nM and a potency estimated from few doses ([2]; compound concentrations:100 nM and 1000 nM (sheet 'Lestaurtinib' of Supplementary Table 1),run:Lestaurtinib_02606_R3,Plate:MR019) of 54.4 nM. It also gave a potency estimated from few doses ([2]; compound concentrations:100 nM and 1000 nM (sheet 'Lestaurtinib' of Supplementary Table 1),run:Lestaurtinib_02624_R2,Plate:MR020) of 52.3 nM, a potency estimated from few doses ([2]; compound concentrations:100 nM and 1000 nM (sheet 'Lestaurtinib' of Supplementary Table 1),run:Lestaurtinib_02724_R2,Plate:MR021) of 56.1 nM and a potency estimated from few doses ([2]; compound concentrations:100 nM and 1000 nM (sheet 'Lestaurtinib' of Supplementary Table 1),run:Lestaurtinib_02741_R2,Plate:MR023) of 224 nM. The potency estimated from few doses [2, 3] was 38.5 nM, the potency estimated from few doses ([2]; compound concentrations:100 nM and 1000 nM (sheet 'Lestaurtinib' of Supplementary Table 1),run:Lestaurtinib_02748_R3,Plate:MR024) was 52.3 nM and the potency estimated from few doses [2, 4] was 57.7 nM. The potency estimated from few doses [2, 5] was 46.1 nM, the potency estimated from few doses [2, 6] was 115 nM and the potency estimated from few doses [2, 7] was 75.6 nM. The potency estimated from few doses [2, 8] was 51.8 nM, the potency estimated from few doses ([2]; compound concentrations:100 nM and 1000 nM (sheet 'Lestaurtinib' of Supplementary Table 1),run:Lestaurtinib_02766_R2,Plate:MR027) was 15.7 nM and the potency estimated from few doses [2, 9] was 41.6 nM. For the same substance, the potency estimated from few doses [2, 10] was 60 nM, the potency estimated from few doses [2, 11] was 56.1 nM and the potency estimated from few doses [2, 12] was 49.4 nM. For the same substance, the potency estimated from few doses [2, 13] was 160 nM, the potency estimated from few doses [2, 14] was 71.2 nM and the potency estimated from few doses [2, 15] was 9.76 nM. The potency estimated from few doses [2, 16] was 61.8 nM, the potency estimated from few doses [2, 17] was 53.9 nM and the potency estimated from few doses ([2]; compound concentrations:100 nM and 1000 nM (sheet 'Lestaurtinib' of Supplementary Table 1),run:Lestaurtinib_03172_R1,Plate:MR031) was 45.6 nM. The potency estimated from few doses [2, 18] was 48.7 nM, the potency estimated from few doses [2, 19] was 75.4 nM and the potency estimated from few doses ([2]; compound concentrations:100 nM and 1000 nM (sheet 'Lestaurtinib' of Supplementary Table 1),run:Lestaurtinib_03260_R1,Plate:MR033) was 115 nM. For the same substance, the potency estimated from few doses [2, 20] was 59.2 nM.
